This is an account of results in PubChem BioAssay AID740 (SRMLSC, 2007).

The inhibition is the relative decrease from the control value, in per cent.

About 65 (0.07%) of roughly 96,000 compounds were called active. What follows is part of a selection rich in actives, with near analogues and random picks from the rest. Unmarked numbers belong to inactive results. Rule as the data show it: active = inhibition above about 25%; inactive = the rest.

The experiment is described as follows: unspecified inhibition readout at 50 µM (AID 740). The settings on record: unspecified screen; stronger effect = higher value.
Consider `Cc1nc(SCC(=O)c2ccccc2)n[nH]1`, for which the inhibition is 0.25%.
The value for `O=C(c1cc(-c2ccc(Cl)cc2)n(-c2ccc(Cl)cc2Cl)n1)N1CCOCC1` was 27.9% (active); that for `O=C(O)CSc1nnc(-c2ccncc2)n1-c1ccc(Cl)cc1` was “inactive”.
`CCOc1ccc(NC(=O)NCCCN2CCCC2)cc1`: the inhibition was 0.93%.
With `O=C(O)c1ccc(CN2C(=O)CSC2=S)cc1` the entry was “inactive”.
Regarding `CC(C)CCNC(=O)C(c1cccs1)N(CC1CCCO1)C(=O)Cn1nnc2ccccc21` (stereo unspecified), the inhibition entry was “inactive”.
With `CCCCCC(O)CCc1n[nH]c(=S)n1-c1ccccc1` (stereo unspecified) the entry was “inactive”; with `COc1ccc(C(=O)C(CN2CCCC2)c2ccccc2)cc1` (stereo unspecified), 8.35%; with `O=C(c1cnn2c(C(F)(F)F)cc(-c3ccccc3)nc12)N1CCC2(CC1)OCCO2`, 1.61%.
As to `C=CCOc1ccc(/C(CC)=N/O)c(OC)c1`, the inhibition is 1.57%.
For the molecule `Cc1nnc(SC(=O)N2c3ccccc3Sc3ccccc32)s1`, the inhibition was 30% (active).
The value for `N#Cc1ccc2ccn(CC(=O)NC3CCCCC3)c2c1` was “inactive”.
The value for `Cc1ccccc1NS(=O)(=O)c1ccc(C2CNC(=O)C2)cc1` (stereo unspecified) was 0.38%.
Consider `Nc1nc(Nc2cccc(C(F)(F)F)c2)nc(C(F)(F)F)n1`, for which the inhibition entry was “inactive”.
With `Nc1nc(SCc2ccccc2)[nH]c(=O)c1-c1ccccc1` the entry was “inactive”; with `COc1c(C(C)C)cc(NC(C)=O)cc1C(C)C`, 87.4% (active).
Consider `Cc1sc2nc3ccc(NCc4ccco4)nn3c(=O)c2c1C`, for which the inhibition is 3.95%.
As to `Cc1ccc(/C=C2/SC(=S)N(CC(=O)Nc3ncc(Cc4ccc(C)cc4)s3)C2=O)cc1`, the inhibition is 0.58%.
With `O=C1CC(C(=O)Nc2ccccc2)C2(CCCCC2)O1` (stereo unspecified) the figure was 1.6%; with `Cc1ccc(NC(=O)C2CCN(S(=O)(=O)c3cccs3)CC2)cc1C`, 0.17%; with `NS(=O)(=O)c1ccc(CCNC(=O)C2CCCCN2S(=O)(=O)c2ccccc2)cc1` (stereo unspecified), 80.3% (active).
In the case of `Cc1ccccc1NC(=O)c1ccc(NC(=O)c2ccco2)cc1`, the inhibition entry is “inactive”.
For `O=C(C1CCN(C2CC(=O)N(c3cccc(Cl)c3)C2=O)CC1)N1CCCC1` (stereo unspecified), the inhibition was 0.33%.
Consider `CCCCN(CC)CCNc1c(N2CCN(C(=O)OCC)CC2)c(=O)c1=O`, for which the inhibition result was “inactive”.
The value for `COc1cccc(C2=NOC(C(=O)Nc3cc(C)nn3-c3ccccc3)C2)c1OC` (stereo unspecified) was “inactive”; that for `Cc1ccn2c(NC(=O)c3ccccc3)c(-c3cccs3)nc2c1` was “inactive”; that for `O=C(Nc1ccc(-c2nnc(-c3ccco3)o2)cc1)C(c1ccccc1)c1ccccc1` was 0.04%.
With `Cc1ccc(C2NC(=O)NC3=C2CCc2ccccc23)cc1` (stereo unspecified) the figure was 85.8% (active); with `CCN1CCN(CC(O)COc2ccc(C(C)=O)cc2)CC1` (stereo unspecified), 0.4%.
With `NC(=O)C1(N2CCCCC2)CCN(C(=O)CSc2nc(C(F)(F)F)cc(=O)[nH]2)CC1` the figure was 1.15%; with `CC(c1ccco1)N(C(=O)COc1ccccc1[N+](=O)[O-])c1ccccn1` (stereo unspecified), 0.73%; with `O=C1CC(C(=O)Nc2ccccc2)C2(CCCC2)O1` (stereo unspecified), “inactive”.
For the molecule `Cc1ccc(-c2nnc3ccc(SCC(=O)NCc4ccco4)nn23)cc1`, the inhibition is 2.76%.
The value for `CCC1CCCCN1C(=O)Nc1ccc(F)cc1` (stereo unspecified) was 0.1%; that for `CCNc1nnc(-c2ccccc2OC)s1` was “inactive”; that for `CC(=O)Nc1cc(C(C)C)c(O)c(C(C)C)c1` was 0.28%.
Turning to `COc1cccc(CNC(=O)CCS(=O)(=O)c2cccc3nsnc23)c1`, the inhibition is 0.1%.
As for `Cc1ccc(NC(=S)C2=C(O)c3sccc3N(C)S2(=O)=O)cc1`, the inhibition was 52.4% (active).
As for `Cn1nc([N+](=O)[O-])nc1Sc1ccc(C(C)(C)C)cc1`, the inhibition is 9.59%.
Consider `COc1cccc(NS(=O)(=O)c2ccc3[nH]cc(C(=O)NCCC(C)C)c(=O)c3c2)c1`, for which the inhibition is 1.2%.
For `Cc1cccc(NC(=O)C2CC(=O)OC23CCCCC3)c1` (stereo unspecified), the inhibition was 41.1% (active).
As to `CCc1c(C)nc2[nH]nc(-c3ccccc3)n2c1=O`, the inhibition is 39.6% (active).
Take `CCOC(=O)/C=C1\SCC(=O)N1CC(=O)NC12CC3CC(CC(C3)C1)C2`: the inhibition is 39.9% (active).
`Cc1c(NS(=O)(=O)c2ccc3c(c2)OCCO3)cccc1-c1nc2cccnc2s1`: the inhibition entry is “inactive”.
With `COCCN1C(=O)C(CC(=O)Nc2ccc(C(=O)O)cc2)SC1=Nc1ccccc1` (stereo unspecified) the figure was 0.58%.
Regarding `O=c1[nH]c2cccnc2n1Cc1ccccc1`, the inhibition is 88.8% (active).
On to `Cc1c(NC(=O)c2c(F)c(F)c(F)c(F)c2F)c(=O)n(-c2ccccc2)n1C`, for which the inhibition is 0.88%.
The value for `O=C(Nc1ccccc1)N1CCn2c1nc1ccccc12` was 1.31%; that for `CC(c1ccco1)N(C(=O)COc1ccc(Cl)cc1Cl)c1ccccn1` (stereo unspecified) was 39.3% (active).
The value for `Cc1ccccc1C(=O)Nc1ccc2nc3n(c(=O)c2c1)CCC3` was 0.71%; that for `CC(C)CC(c1nnnn1C(C)(C)C)N1CCN(C2CCCC2)CC1` (stereo unspecified) was 0.26%.
On to `CCN(CC)c1ccc(NC(=O)c2cc(Cl)ccc2OC)cc1`, for which the inhibition result is “inactive”.
For the molecule `COc1cc(OC)c(C2=NOC(C(=O)Nc3cc(C)nn3-c3ccccc3)C2)cc1Cl` (stereo unspecified), the inhibition is 0.65%.
As for `Cc1cc(C(=O)CSc2nnnn2-c2ccc(Cl)cc2)c(C)n1CC1CCCO1` (stereo unspecified), the inhibition is 0.29%.
With `COc1ccc(NC(=O)N2CCn3c2nc2ccccc23)cc1` the figure was 1.52%; with `C=CCn1c(-c2cccn(Cc3cccc(Cl)c3)c2=O)n[nH]c1=S`, 0.13%; with `O=S(=O)(/C=C/c1ccccc1)n1cnc2ccccc21`, 0.11%.
The value for `COC(=O)c1sc(S(=O)(=O)N2CCN(c3ccccc3)CC2)c(C(=O)OC)c1C` was 1.69%; that for `C(=C\c1ccccc1)/CSc1nnc(-c2cccnc2)o1` was 0.18%.
`Cc1noc(C)c1CSc1nc2sc(C)c(C)c2c(=O)n1C1CCCC1`: the inhibition is 25.2% (active).
As for `NC(=O)c1c(NC(=O)CSc2nnc(-c3ccco3)n2-c2ccccc2)sc2c1CCC2`, the inhibition entry was “inactive”.
Consider `CCCN(CCC)C(=O)Cn1c(=O)n(CCCCC(=O)NC2CCCC2)c(=O)c2ccccc21`, for which the inhibition is 0.15%.
The value for `COc1ccc(C(=O)C(CN2CCOCC2)c2ccccc2)cc1` (stereo unspecified) was 41.7% (active).
With `Cc1ccc(S(=O)(=O)N(CC(=O)NC2CCCCCC2)c2ccccc2F)cc1` the entry was “inactive”; with `COC(=O)Cn1cc(C(=O)OC)c2ccccc21`, “inactive”.
The value for `O=C(c1ccco1)N1CCN(c2cc(C(F)(F)F)nc3ncnn23)CC1` was 1.54%.
